# Source: PubChem (several laboratories)
# Shown are actives, neighbours in structure and some others; about 5.6% of the full set was active somewhere.
# Cardio protect = cardioprotection against H2O2-induced cell death, primary screen, uHTS, H9c2 cells, ATPLite luminescence. hit rate 0.63% among 360,000. H9c2 cardiomyocytes, H2O2 injury protection, 2 h. AID 588492, 2011. protection from H2O2 cell death, % at 20 µM;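 active = compounds giving at least 50% protection of heart cells from peroxide-induced death in the single-dose screen, raw or plate-pattern-corrected value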;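 note: 0% = DMSO wells with peroxide and 100% = DMSO wells without peroxide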
# PfGluPho inh = PfG6PD enzyme inhibitors, primary screen, biochemical, fluorescence intensity, uHTS; glucose-6-phosphate dehydrogenase-6-phosphogluconolactonase (Plasmodium falciparum 3D7); PfGluPho enzyme, NADPH resazurin-diaphorase fluorescence; inhibition, % at 20 µM; hit rate 0.78% among 350,000;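 active = inhibition reaching at least a set limit at 20 µM in the primary screen, cut at about 59% in these data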;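 note: 0% = DMSO wells with substrate and 100% = DMSO wells lacking glucose-6-phosphate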
# PHOSPHO1 block = PubChem AID 1565 | Phosphoethanolamine/phosphocholine phosphatase (Homo sapiens), Q8TCT1 | recombinant PHOSPHO1, absorbance phosphatase assay | inhibition, % at 13.3 µM | hit rate 1.1% among 290,000; in the data active = inhibition above about 60%
# Target sequence (Q8TCT1 whole entry, looked up): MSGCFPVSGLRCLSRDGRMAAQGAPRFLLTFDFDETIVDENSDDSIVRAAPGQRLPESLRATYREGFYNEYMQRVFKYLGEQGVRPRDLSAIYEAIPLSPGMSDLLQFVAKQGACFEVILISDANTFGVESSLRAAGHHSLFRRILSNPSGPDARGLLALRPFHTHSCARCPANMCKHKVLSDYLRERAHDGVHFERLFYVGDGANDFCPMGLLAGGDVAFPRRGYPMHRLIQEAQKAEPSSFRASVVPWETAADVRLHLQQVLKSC
# ALR H2O2 inh = inhibitors of human ALR sulfhydryl oxidase, primary screen, biochemical, H2O2 detection, HRP-luminol luminescence, single point; FAD-linked sulfhydryl oxidase ALR (Homo sapiens), P55789; purified ALR, DTT oxidation; inhibition, % (concentration not given with the values); hit rate 3.8% among 290,000; AID 485317, 2010;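 active = mean replicate inhibition above about 79%, with every replicate also reaching it, limit read from the data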
# Target sequence (P55789 whole entry, looked up): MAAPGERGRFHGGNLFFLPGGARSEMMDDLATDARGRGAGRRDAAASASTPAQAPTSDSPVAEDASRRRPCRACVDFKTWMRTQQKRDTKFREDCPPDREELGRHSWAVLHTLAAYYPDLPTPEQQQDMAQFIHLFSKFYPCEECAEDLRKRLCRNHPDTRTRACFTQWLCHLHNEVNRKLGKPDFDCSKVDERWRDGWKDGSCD
# M18AAP inhibitor = PfM18AAP inhibitors, malaria aminopeptidase, primary screen, biochemical, QFRET, recombinant enzyme | hit rate 1.2% among 290,000 | AID 1822, 2009 | inhibition, % at 7.35 µM | H-Glu-NHMec fluorogenic cleavage;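 active = inhibition above the campaign mean inhibition over all tested compounds plus 3 SD, cut at about 28% in these data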;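 note: 0% = plate median of test compound wells and 100% = 2 mM ZnCl2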
# The depositor's hits bear a star; ? = inconclusive; . = no result given.
SMILES,Cardio protect,PfGluPho inh,PHOSPHO1 block,ALR H2O2 inh,M18AAP inhibitor
CN1CCN(c2ccc(NC(=S)NC(=O)/C=C/c3ccco3)cc2)CC1,-2.4,12.5,2.1,81.0*,11.8
CCCCC(=O)Nc1ccc2c(c1)nc1n2CCSC1,0.2,6.9,-16.2,98.9*,-12.8
FC(F)(F)c1cccc(N2CCN(C3CC4CCC3C4)CC2)c1 (configuration not stated),-10.5,-19.4,23.9,3.0,2.5
CCc1ccc(NC(=O)c2cc(S(=O)(=O)N3CCc4ccccc43)cn2C)cc1,-23.1,22.5,28.1,-2.4,6.7
O=C(O)CCN1C(=O)/C(=C/c2cn(-c3ccccc3)nc2-c2cccs2)SC1=S,6.9,-30.5,78.3*,.,5.6
Cc1cc(NN)nc(Cc2ccccc2)n1,-0.6,4.3,-6.8,81.4*,8.8
O=c1c(-c2n[nH]c(=S)n2-c2ccccc2)cccn1Cc1cccc(Cl)c1,9.9,35.0,52.1,93.0*,14.1
O=C(CN1C(=O)/C(=C\c2ccco2)SC1=S)Nc1ccc(O)cc1C(=O)O,0.0,-19.0,12.1,39.2,38.8*
CCN1C(=O)c2cccc3c(S(=O)(=O)Nc4ccc(O)c(C(=O)O)c4)ccc1c23,-2.1,-34.5,19.8,97.6*,8.8
CCCCNC(=O)C1(C)CCC(=O)N1C1CC1 (configuration not stated),12.5,.,.,.,.
CCCCSc1nnc(-c2ccccc2N)c(=O)[nH]1,-7.7,0.7,90.3*,-1.0,14.4
Cc1ccc(S(=O)(=O)CCC(=O)OCc2nnc(-c3ccccc3)o2)cc1,5.5,5.5,.,3.4,.
CCOC(=O)c1sc(-c2ccccc2)cc1NC(=O)Nc1ccc([N+](=O)[O-])cc1,-4.9,-1.2,11.1,98.6*,-1.5
COc1ccc(NC(=O)N(C)C[C@H]2Oc3cc(Br)ccc3S(=O)(=O)N([C@H](C)CO)C[C@@H]2C)cc1,22.0,-1.1,.,.,.
Cc1cc(C(C)(C)C)cc(C)c1S(=O)(=O)N1CCN(C(=O)c2cc([N+](=O)[O-])c[nH]c2=O)CC1,-1.6,-11.2,14.5,5.7,1.8
C[C@@H](OC(=O)c1[nH]cnc1C(=O)NCc1ccc(CNC(=O)OC(C)(C)C)cc1)c1ccccc1,59.3*,15.3,.,-0.5,.
O=C(c1ccc(Br)cc1)N1CCC2(CC1)NCCc1[nH]cnc12,0.0,-8.3,52.6,-2.8,0.6
Cc1cc(O)cc(O)c1C(=O)Cc1ccccc1,0.1,4.1,13.3,33.3,-9.4
O=C(CSc1nc2ccccc2c(=O)n1Cc1ccccc1)Nc1ccc(Br)cc1C(=O)O,-5.0,-36.3,10.3,97.3*,-2.0
CC(=O)Nc1cncc(-c2cccc(C(=O)N3CCOCC3)c2)n1,2.5,.,.,.,.
O=[N+]([O-])c1ccc(S(=O)(=O)N2CCN=C2SCc2cccnc2)cc1,0.0,-18.1,8.6,-30.2,1.7
COc1ccc(/C=C2\SC(=Nc3ccccc3)NC2=O)cc1,.,.,3.8,-3.1,-3.8
CCn1cnc2cc(NCc3cccs3)ccc21,3.5,18.6,43.7,?,9.4
CCCCCC(=O)NNC(=S)NC(=O)c1ccc([N+](=O)[O-])cc1,-3.9,5.9,48.5,88.3*,31.3*
Cc1ccccc1NC(=O)COC(=O)c1ccc(S(C)(=O)=O)c([N+](=O)[O-])c1,-26.4,-4.4,60.0*,-3.8,5.6
SMILES,Cardio protect,PfGluPho inh,PHOSPHO1 block,ALR H2O2 inh,M18AAP inhibitor
COc1ccc(CCC(=O)N2CCCC(Nc3ccc(OC)cc3)C2)cc1 (configuration not stated),0.3,-9.3,29.3,99.2*,3.8
CCNc1nc(NCC)nc(N/N=C/c2ccc(N(C)C)cc2)n1,-1.4,-17.0,31.7,98.9*,7.1
Cc1ccc(NC(=O)CSCc2ccco2)cc1,-7.7,-5.0,56.6,98.9*,0.4
Cc1ccccc1OCC(=O)NNC(=O)c1cc(S(=O)(=O)N2CCOCC2)ccc1N1CCCC1,0.0,-44.9,.,-0.2,.
COc1ccc(-c2csc(N)n2)cc1F,-5.4,-15.4,5.6,95.7*,-2.0
CCN(CC)C(=O)c1ccc(-c2nnc(Nc3ccc(O)cc3)c3ccccc23)cc1,58.8*,21.9,19.3,5.4,9.6
COC(=O)c1ccc(N2NC(=O)/C(=C/c3cc(OC)c(O)c(OC)c3)C2=O)cc1,-2.4,5.2,0.8,72.7,31.1*
COc1cc(OC)cc(C(=O)N2CCCC(Nc3ccc(F)cc3)C2)c1 (configuration not stated),0.8,-13.4,36.4,98.8*,-0.3
